Screening data as filed in PubChem.
An excerpt weighted towards active compounds, which were near 8.2% of everything screened.
KB-3-1 tox = kills parental KB-3-1 adenocarcinoma cells; KB-3-1 viability, CellTiter-Glo ATP luminescence, 72 h; Potency, µM (highest dose often 46.1 µM), most hits filed as cytotoxic; hit rate 1.4% among 400,000; AID 1347075; note: nearly all actives have a fitted effect of over 60% in size
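Cytotoxicity measured as CellTiter-Glo luminescence after 72 h at 37 C. Compound titrations were pinned onto drug-naive KB-3-1 parental adenocarcinoma cells grown in DMEM with 10% FBS, and normalized data fitted to concentration-response curves.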
SW480 rerep = DNA re-replication induction in SW480 cells | Potency, µM (titrated, usually from 46.1 µM), usual class: activators | SW480 DNA re-replication, Hoechst DNA content imaging, 48 h | hit rate 1.8% among 340,000; note: nearly all actives have a fitted effect of over 55% in size
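DNA re-replication was detected as more nuclei of elevated Hoechst intensity after 48 hr exposure to compound (23 nL pinned per well of 250 cells).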
KB-V1 MDR tox = kills drug-selected multidrug resistant KB-V1 cells; KB-V1 MDR cells viability, CellTiter-Glo, 72 h; Potency, µM (doses to about 46.1 µM), hits mostly cytotoxic; hit rate 3.4% among 400,000; AID 1347076; note: nearly all actives have a fitted effect of over 60% in size
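Drug-selected KB-V1 cells, grown in DMEM lacking phenol red with 10% FBS, receive compound titrations; after three days at 37 degrees C, surviving cell ATP is quantified by CellTiter-Glo luminescence and responses normalized and curve-fitted.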
MCF10A rereplic = induces DNA re-replication in MCF 10a normal breast cells | MCF 10A DNA re-replication, Hoechst nuclear intensity, 48 h | Potency, µM (doses to about 46.1 µM), hits mostly activators | hit rate 2.9% among 350,000 | AID 624296; note: nearly all actives have a fitted effect of over 50% in size
ELG1 repair inh = inhibitors of ELG1-dependent DNA repair in HEK293T cells | hit rate 2.3% among 330,000 | HEK293T ELG1-luciferase reporter, luminescence, 16 h; DNA damage induced by 5-fluorouridine | Potency, µM (series often up to 46.1 µM), hits mostly inhibitors; note: nearly all actives have a fitted effect of over 55% in size
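DMSO vehicle served as the neutral condition. Each well held 2,000 cells given 5-fluorouridine plus compound; after 16 hr at 37 °C/5% CO2, ONE-Glo was added and luciferase measured 30 min later.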
Each line names hits and unclear results; the compound was inactive in the other large screens. Calls come from the whole dose curve; as a rule, active = well fitted curve in the direction sought with a large enough effect; inconclusive = small, poorly fitted or top-dose-only effect, or another doubt; inactive = no such curve, though single readings can be large; an effect the other way counts as inactive or inconclusive.

CCCCC[C@@H]1C=C(C(=O)O)[C@H](c2ccc(Br)cc2)N1S(=O)(=O)c1ccc(C)cc1	MCF10A rereplic inconclusive
Cc1ccc(-n2nc3c4c(cccc4c2=O)-c2ccccc2-3)cc1	KB-3-1 tox inconclusive, KB-V1 MDR tox 8.2µM, MCF10A rereplic inconclusive
Cc1ccc(CNC(=O)Cn2cnc(C(=O)Nc3ccc(C)c(C)c3)n2)o1	ELG1 repair inh inconclusive
Cc1ccc(C)c(Oc2ncnc(N)c2[N+](=O)[O-])c1	ELG1 repair inh inconclusive
Cc1c(NC(=O)c2ccc3c(c2)C(=O)N(CC2CCCO2)C3=O)cccc1C(=O)O (centres undefined)	SW480 rerep 4.1µM, ELG1 repair inh inconclusive
Cc1ccc(-c2csc(NC(=O)CSC3=NCCS3)n2)cc1	ELG1 repair inh inconclusive
CCOC(=O)N1CCN(c2ccccc2OC)CC1	none
COc1cc(C(=O)N2CCN(S(=O)(=O)c3ccc(F)cc3)CC2)cc(OC)c1OC	KB-V1 MDR tox 21µM
COc1ccc2c(CN3CCN(c4ccccc4F)CC3)cc(=O)oc2c1	none (no result: SW480 rerep, MCF10A rereplic, ELG1 repair inh)
CC(C)(C)c1nc(N2CCN(C(=O)c3ccco3)CC2)c2nnn(Cc3ccccc3)c2n1	KB-3-1 tox inconclusive, SW480 rerep inconclusive, KB-V1 MDR tox inconclusive, MCF10A rereplic 8.2µM, ELG1 repair inh inconclusive
N#CC(CC(=O)OCc1ccccc1)NC(=O)OCc1ccccc1 (centres undefined)	KB-3-1 tox inconclusive (no result: SW480 rerep, MCF10A rereplic, ELG1 repair inh)
N#Cc1cc(C(=O)c2ccccc2OCC(=O)Nc2ccccc2Cl)cn(C2CCCCC2)c1=O	ELG1 repair inh inconclusive
CCOC(=O)C1(C)CCCN(C(=O)CCc2ccccc2)C1 (centres undefined)	none (no result: SW480 rerep, MCF10A rereplic, ELG1 repair inh)
COC1(OC)C(/C=C/c2ccc(C)cc2)C(C#N)(C#N)C1(OC)OC (centres undefined)	KB-3-1 tox inconclusive, SW480 rerep inconclusive, MCF10A rereplic 18µM (no result: ELG1 repair inh)
Cc1ccccc1-n1c(SCC(=O)NCc2cccs2)nc2ccccc2c1=O	KB-V1 MDR tox 5.8µM
CCc1nc(SCC(=O)Nc2ccc3c(c2)OCCO3)c2oc3ccccc3c2n1	KB-3-1 tox inconclusive, KB-V1 MDR tox 21µM, MCF10A rereplic 23µM
Clc1ccccc1OCCNc1nc(NCC2CC2)nc2ccsc12	KB-V1 MDR tox inconclusive (no result: SW480 rerep, MCF10A rereplic, ELG1 repair inh)
Nc1cc2c3ccccc3ccc2c2ccccc12	KB-3-1 tox inconclusive, SW480 rerep 21µM, MCF10A rereplic inconclusive (no result: ELG1 repair inh)
CCCCNC(=O)C1(C)CCN1C(=O)c1cc(-c2ccccc2)cs1 (centres undefined)	KB-V1 MDR tox inconclusive (no result: SW480 rerep, MCF10A rereplic, ELG1 repair inh)
NC(=S)n1[nH]c(-c2ccc([N+](=O)[O-])cc2)c(N=Nc2cccc([N+](=O)[O-])c2)c1=O	KB-3-1 tox inconclusive, SW480 rerep inconclusive, KB-V1 MDR tox inconclusive, ELG1 repair inh 3.26µM
O=C(Nc1nccs1)c1cccc(N2C(=O)c3cccc4c([N+](=O)[O-])ccc(c34)C2=O)c1	KB-3-1 tox inconclusive, SW480 rerep 7.3µM, KB-V1 MDR tox inconclusive, MCF10A rereplic 3.7µM
COc1ccc(Cc2noc(-c3ccc(OC)c(OC)c3)n2)cc1OC	SW480 rerep inconclusive, KB-V1 MDR tox 12µM, MCF10A rereplic inconclusive, ELG1 repair inh 21µM
COc1cc(OC)c(OC)cc1/C=N/n1c(C)nc2ccccc2c1=O	none
CCCCOc1ccc(C(=O)NCCc2csc3nc(-c4ccccc4F)nn23)cc1	none (no result: SW480 rerep, MCF10A rereplic, ELG1 repair inh)
COC(=O)c1cc(C(=O)N2CCN(c3cccc(C)c3C)CC2)cc([N+](=O)[O-])c1	KB-3-1 tox 5.8µM, SW480 rerep 4.1µM, MCF10A rereplic inconclusive, ELG1 repair inh inconclusive
COc1ccccc1N1CCN(C(=O)c2cc(C)oc2C)CC1	KB-3-1 tox inconclusive, KB-V1 MDR tox inconclusive, MCF10A rereplic inconclusive
Cc1ccc(NC(=O)C2CCCN(c3ncccn3)C2)c(C)c1 (centres undefined)	ELG1 repair inh inconclusive
Cc1c(C(=O)N2CCN(c3ccccn3)CC2)oc2c1C(=O)CC(C)(C)C2	ELG1 repair inh inconclusive
CC(C)CC(N)c1csc(Nc2cc(Oc3ccccc3)ncn2)n1 (centres undefined)	KB-V1 MDR tox inconclusive (no result: SW480 rerep, MCF10A rereplic, ELG1 repair inh)
O=c1ccc2ccc(OCCOc3cccc(Cl)c3)cc2o1	ELG1 repair inh inconclusive
COC(=O)CN1C(=O)C(C)(C)Oc2ccc(C(=O)Nc3ccccc3F)cc21	none
CCCc1nc2ccccc2c(C(=O)OCC(=O)Nc2ccc(S(=O)(=O)N3CCOCC3)cc2)c1CC	KB-3-1 tox inconclusive, SW480 rerep 21µM, KB-V1 MDR tox 3.3µM, MCF10A rereplic inconclusive, ELG1 repair inh 21µM
Cc1cccc(Nc2ccccc2C(=O)OCC(=O)NCc2ccco2)c1C	KB-3-1 tox inconclusive, SW480 rerep inconclusive, KB-V1 MDR tox 13µM, MCF10A rereplic inconclusive
CCn1c(SCC(=O)c2c[nH]c3ccccc23)nnc1-c1cccs1	KB-3-1 tox 16µM, SW480 rerep 15µM, KB-V1 MDR tox inconclusive, MCF10A rereplic inconclusive
CCOC(=O)Cc1csc(SCC(=O)N2CCN(c3ccc(OC)cc3)CC2)n1	KB-V1 MDR tox 21µM
COc1ccc(OC)c(CNC(=O)c2cc3cc4ccc(OC)cc4nc3o2)c1	none (no result: SW480 rerep, MCF10A rereplic, ELG1 repair inh)
Cc1cccc2sc(NC(=O)C3c4ccccc4Oc4ccccc43)nc12	SW480 rerep inconclusive, KB-V1 MDR tox inconclusive, MCF10A rereplic 6.51µM, ELG1 repair inh inconclusive
CC(OC(=O)c1snc(C(=O)NC2CCCCC2)c1N)C(=O)NC1CCCCC1 (centres undefined)	SW480 rerep inconclusive, KB-V1 MDR tox inconclusive, MCF10A rereplic 21µM
COc1cccc(CNC(=O)Cn2ccc3cc(S(=O)(=O)N4CCC(C)CC4)ccc32)c1	none
COC(=O)Cn1cc(/C=C/c2cc[n+](C)cc2)c2ccccc21	KB-V1 MDR tox inconclusive
FC(F)(F)c1ccccc1Cc1c(-c2ccc(Cl)cc2)nc2c3ccccc3ccn12	none (no result: SW480 rerep, MCF10A rereplic, ELG1 repair inh)
CCOc1cc(C)c(S(=O)(=O)NC2CCCCC2)cc1C	KB-3-1 tox inconclusive, KB-V1 MDR tox inconclusive
C/C(=N\NC(=O)c1cc(C)nc2ccccc12)c1cccc(Cl)c1	none
CCCN(CC(=O)Nc1ccccc1C)C(=O)CCl	KB-3-1 tox 16µM, KB-V1 MDR tox inconclusive, MCF10A rereplic inconclusive, ELG1 repair inh 7.3µM
